UBC9 SUMO inh – inhibitors of human SUMOylation (UBC9) | inhibition, % at 35 µM | P63279 | 290,000 tested, 0.36% active | AID 2006 | HTRF SUMOylation assay, SAE1/SAE2 + UBC9, in vitro; in the data active means inhibition above about 50%, passing the limit was not always enough
p-CIP stab down – lowers stability of the mouse p/CIP coactivator protein; Q05BA5; F442A p/CIP-EGFP cells, EGFP fluorescence, 16 h; decrease of EGFP signal, % at 10 µM; 290,000 tested, 0.01% active; AID 1984;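 active means EGFP signal decrease of at least 30% at 10 µM or well 3 SD below plate mean, unless failing retest; inactive means the rest, including hits failing retest or dose response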
PHOSPHO1 inh – PHOSPHO1 (human) inhibition; Q8TCT1; recombinant PHOSPHO1, absorbance phosphatase assay; inhibition, % at 13.3 µM; 290,000 tested, 1.1% active; in the data active means inhibition above about 60%
NadD inh – NadD (S. aureus) enzyme inhibition. purified NadD enzyme, colorimetric absorbance read-out. inhibition, % at 20 µM. 360,000 tested, 0.78% active; in the data active means inhibition above about 26%
Hits are given with their value. Most compounds without a hit are left out; they make up all but 1.8% or so of the library.

`CC(=O)c1c(C)[nH]c(C(=O)CSc2nnc(-c3ccccc3)o2)c1C` gave UBC9 SUMO inh inactive, p-CIP stab down inactive, PHOSPHO1 inh inactive and NadD inh inactive.
CC1(C(=O)NS(=O)(=O)c2cccc(Cl)c2)CCN1C(=O)CCc1cccs1 (centres undefined) was read as NadD inh inactive.
`COc1ccc(CCNC(=O)c2ccc3nc(-c4ccco4)c(-c4ccco4)nc3c2)cc1OC` gave UBC9 SUMO inh inactive, p-CIP stab down inactive, PHOSPHO1 inh 70 and NadD inh 47.
`Cc1cccc(Nc2nc(-c3ccc4c(c3)OCCO4)cs2)c1` gave UBC9 SUMO inh inactive, p-CIP stab down inactive, PHOSPHO1 inh 73 and NadD inh inactive.
For O=c1[nH]c(Nc2ccccc2)cc2ccccc12 the results were UBC9 SUMO inh 84, p-CIP stab down inactive, PHOSPHO1 inh inactive and NadD inh inactive.
Screening O=C(NCC(F)(F)F)c1ccc2sc([C@@H]3O[C@H](CO)[C@H](O)[C@H](O)[C@H]3O)nc2c1 returned NadD inh inactive.
Screening CC(C)(C)CC(C)(C)NC(=S)Nc1ccc2nc(-c3ccccn3)c(-c3ccccn3)nc2c1 returned UBC9 SUMO inh inactive, p-CIP stab down inactive, PHOSPHO1 inh 96 and NadD inh inactive.
`Cn1c(-c2cc3ccc(OC(=O)C(C)(C)C)cc3oc2=O)nc2ccccc21` gave UBC9 SUMO inh inactive, p-CIP stab down inactive, PHOSPHO1 inh inactive and NadD inh inactive.
CC(Sc1nc2ccccc2o1)C(=O)O (centres undefined) was read as UBC9 SUMO inh inactive, p-CIP stab down inactive, PHOSPHO1 inh 76.1 and NadD inh inactive.
Screening S=C(Nc1cccnc1)Nc1cccc2cnccc12 returned UBC9 SUMO inh 97.2, p-CIP stab down 52.4, PHOSPHO1 inh inactive and NadD inh inactive.
`Cc1ccc(N2C(=O)CS/C2=C(\C(Cl)=C(Cl)Cl)[N+](=O)[O-])cc1` gave UBC9 SUMO inh inactive, p-CIP stab down inactive, PHOSPHO1 inh 79.9 and NadD inh inactive.
COc1ccccc1NC(=S)NNC(=O)c1nn(C)c(C)c1Br was read as UBC9 SUMO inh inactive, p-CIP stab down inactive, PHOSPHO1 inh inactive and NadD inh inactive.
Screening C[N+]1(CCCCCCC(=O)/C=N/O)CCCCCC1 returned UBC9 SUMO inh inactive, p-CIP stab down inactive, PHOSPHO1 inh 82 and NadD inh inactive.
CCC(C)[C@H](NC(=O)[C@@H]1CSC2c3ccccc3C(=O)N21)C(=O)N1CCCCC1 (some centres undefined) was read as UBC9 SUMO inh inactive, p-CIP stab down inactive, PHOSPHO1 inh 64.9 and NadD inh inactive.
For CN1CCN(c2ccc(CNC(=O)c3cccc4c(-c5ccc(F)c(F)c5)coc34)cc2)CC1 the results were NadD inh inactive.
Screening N#CC1=C2SCN(c3ccccc3)CN2C(=O)CC1c1c(Cl)cccc1Cl (centres undefined) returned UBC9 SUMO inh inactive, p-CIP stab down inactive, PHOSPHO1 inh 92 and NadD inh inactive.
`CCOC(=O)c1cc(S(=O)(=O)NC2CCC(C)CC2)cn1C` (centres undefined) gave p-CIP stab down inactive, PHOSPHO1 inh 64 and NadD inh inactive.
For O=C(CSc1ncccn1)N1CCN(C(c2ccccc2)c2ccccc2)CC1 the results were UBC9 SUMO inh inactive, p-CIP stab down inactive, PHOSPHO1 inh 85.8 and NadD inh inactive.
For COc1ccc(C2N(Cc3ccccc3)CCN2Cc2ccccc2)cc1[N+](=O)[O-] the results were UBC9 SUMO inh inactive, p-CIP stab down inactive, PHOSPHO1 inh 60 and NadD inh inactive.
Screening Cc1cc(C(C#N)c2ccc(Cl)cc2)c(Cl)cc1NC(=O)c1cc(I)cc(I)c1O (centres undefined) returned NadD inh 51.5.
Screening CCS(=O)(=O)c1nn2c(N)c(/C=C3/C=CC(=O)C(OC)=C3)c(=O)nc2s1 returned UBC9 SUMO inh inactive, p-CIP stab down inactive, PHOSPHO1 inh inactive and NadD inh inactive.
O=C(NNC(=S)Nc1ccccc1)c1cccc(Br)c1 was read as UBC9 SUMO inh inactive, p-CIP stab down inactive, PHOSPHO1 inh 89 and NadD inh inactive.
Screening CSc1ccccc1-c1n[nH]c(=S)o1 returned UBC9 SUMO inh inactive, p-CIP stab down inactive, PHOSPHO1 inh inactive and NadD inh inactive.
For O=C(CSc1nc2ccccc2n1CC(=O)NCc1ccccc1)NCc1ccco1 the results were UBC9 SUMO inh inactive, p-CIP stab down inactive, PHOSPHO1 inh 69.2 and NadD inh inactive.
CN(C)c1ccc(/C=N/Nc2ccc(-n3ccnc3)nn2)cc1 was read as UBC9 SUMO inh inactive, p-CIP stab down inactive, PHOSPHO1 inh 85.7 and NadD inh inactive.
For O=C1/C(=C\c2ccccc2)SC(=S)N1CCC(=O)N1CCCCC1CCO (centres undefined) the results were UBC9 SUMO inh inactive, p-CIP stab down inactive, PHOSPHO1 inh inactive and NadD inh inactive.
Screening CC(C)(C)c1ccc(C(=O)N2CCC2(C)C(=O)Nc2cccc3ccccc23)cc1 (centres undefined) returned NadD inh inactive.
Screening CC(C)Oc1ccc(N2CC(C(=O)NC3=NCCS3)CC2=O)cc1 (centres undefined) returned UBC9 SUMO inh inactive, p-CIP stab down inactive, PHOSPHO1 inh 64 and NadD inh inactive.
O=C(NCC1CCCO1)c1ccc(Cl)c(NS(=O)(=O)c2ccc(F)cc2)c1 (centres undefined) was read as NadD inh inactive.
`CCc1c(C)c2cc(Cl)c(O)c(CN(C)C)c2oc1=O` gave UBC9 SUMO inh 51.1, p-CIP stab down inactive, PHOSPHO1 inh inactive and NadD inh inactive.
Cc1n[nH]c(=S)c2nn(-c3cccc(Cl)c3)c(C)c12 was read as UBC9 SUMO inh inactive, p-CIP stab down inactive and PHOSPHO1 inh inactive.
`O=C(CC[C@H]1O[C@@H](n2ccc(=O)[nH]c2=O)[C@H](O)[C@@H]1O)N[C@H](Cc1ccccc1)C(=O)NCc1ccccc1` gave NadD inh inactive.
Screening Cc1[nH]c2ccc(-c3nnc(SCC(=O)c4ccccc4F)o3)cc2c1C returned UBC9 SUMO inh inactive, p-CIP stab down inactive, PHOSPHO1 inh 87.9 and NadD inh inactive.
Screening COc1ccc(C(=O)N/N=C(\C)c2ccc3c(c2)C2C=CCC2C(c2ccccc2)N3)cc1 (centres undefined) returned UBC9 SUMO inh inactive, p-CIP stab down inactive, PHOSPHO1 inh inactive and NadD inh 52.1.
For C=C1Cn2c(nnc2-c2ccc(Cl)cc2)S1 the results were UBC9 SUMO inh inactive, p-CIP stab down inactive, PHOSPHO1 inh 70 and NadD inh inactive.
`CN1CCN(c2ccc(-c3cccc4nccn34)cn2)CC1` gave NadD inh inactive.
Screening CC1(C)CC(=O)C=C(CN2C(=O)c3ccccc3C2=O)C1=O returned NadD inh inactive.
CSc1ncccc1C(=O)N1CCC1(C)C(=O)NC(C)C (centres undefined) was read as NadD inh inactive.
CCc1c(C)[nH]n(-c2nc(-c3ccccc3)cs2)c1=O was read as UBC9 SUMO inh inactive, p-CIP stab down inactive, PHOSPHO1 inh inactive and NadD inh inactive.
